{
  "source": "ChEMBL document CHEMBL3988442",
  "about": "“University of Dundee, Small-Polar-MMV Screening Library” (2021)",
  "note": "The whole screen tested about 48,000 compounds, of which about 13,000 (27%) showed an effect of 50% or more. The list shows a part of the results.",
  "data": [
    {"test_system": "Wolbachia pipientis", "experiment": "Anti-Wolbachia Cell-Based Screen", "type": "functional", "set-up": "scale not given: in the data most compounds retested in dose-response had high values", "details": "5 µM", "units": {"Percent Effect": "%"}, "values": [
      {"smiles": "Cc1noc(C)c1CNS(=O)(=O)N(C)Cc1ccccc1Br", "Percent Effect": -0.1877},
      {"smiles": "CN(CCc1ccncc1)Cc1nccn1Cc1ccccc1", "Percent Effect": 0.009024},
      {"smiles": "O=C(C(c1ccccc1)N1CCc2cncnc2C1)N1CCCCC1", "note": "(stereo not given)", "Percent Effect": -0.8294},
      {"smiles": "O=S(=O)(NCCNc1ccc(-n2cccc2)nn1)c1ccccc1", "Percent Effect": -5.245},
      {"smiles": "O=C1[C@H]2CN(S(=O)(=O)c3cccs3)C[C@H]2CN1CC1CC1", "Percent Effect": -15.27},
      {"smiles": "CN1CCN(C2CCN(CCOc3ccc(C#N)cc3)CC2)C1=O", "Percent Effect": 102.1},
      {"smiles": "COc1cc(NCC(=O)NC(C)(C#N)C(C)C)cc(OC)c1OC", "note": "(stereo not given)", "Percent Effect": -11.73},
      {"smiles": "CCCNC(=O)c1ccc(S(=O)(=O)NCC2(O)CCCNC2)cc1", "note": "(stereo not given)", "Percent Effect": -4.599},
      {"smiles": "Cc1[nH]ccc1C(=O)N1CCCN1C(=O)OC(C)(C)C", "Percent Effect": -3.846},
      {"smiles": "CS(=O)(=O)N1CCO[C@@H]2CN(C(=O)Cc3cccs3)CC[C@@H]2C1", "Percent Effect": 99.33},
      {"smiles": "CC(C)N1CCN(C)CC(Cc2cc(N(C)C)ncn2)C1", "note": "(stereo not given)", "Percent Effect": 93.36},
      {"smiles": "CCc1nnc(C2Cc3ccccc3CN2Cc2cc(C)no2)o1", "note": "(stereo not given)", "Percent Effect": -1.172},
      {"smiles": "CC(C)CN1CCN(C(=O)c2cccnc2-n2cncn2)CC1", "Percent Effect": -9.606},
      {"smiles": "CN(C)c1ncc(I)c(C2CCCCN2C)n1", "note": "(stereo not given)", "Percent Effect": 140.6},
      {"smiles": "CCN(C(=O)C1CCC1)C(c1cccnc1)c1ccc2c(c1)CCO2", "note": "(stereo not given)", "Percent Effect": -9.854},
      {"smiles": "CCc1n[nH]c(C2CN(C(=O)c3cnc(C)nc3CC)CCO2)n1", "note": "(stereo not given)", "Percent Effect": 106.1},
      {"smiles": "O=C(CCC1CCCCC1)NS(=O)(=O)CC1CC1", "Percent Effect": -8.916},
      {"smiles": "O=c1c2sccc2ncn1CC(O)CN1CCOCC1", "note": "(stereo not given)", "Percent Effect": 7.822},
      {"smiles": "COc1coc(CN2CCCC(CCc3ccccc3C)C2)cc1=O", "note": "(stereo not given)", "Percent Effect": -0.7566},
      {"smiles": "CCOCc1nnc(NCc2cccnc2)o1", "Percent Effect": -1.439},
      {"smiles": "CCCN(CCC)C(=O)c1cc(CN2CCC(O)CC2)on1", "Percent Effect": -23.18},
      {"smiles": "NS(=O)(=O)CCN1CCN(c2cc(F)ccc2F)CC1", "Percent Effect": -4.797},
      {"smiles": "Cc1ccc(-c2ccsc2C(=O)NC2CCS(=O)(=O)C2)cc1", "note": "(stereo not given)", "Percent Effect": -8.809},
      {"smiles": "Cc1noc(C)c1S(=O)(=O)N(C)Cc1nn(C)c(Cl)c1Cl", "Percent Effect": -15.6},
      {"smiles": "CC[C@H](Nc1nc(C(C)C)nc2c1cnn2C)c1ccccc1", "Percent Effect": -13.66},
      {"smiles": "O=C(c1ccccc1O)N1CCn2c(nnc2C(F)(F)F)C1", "Percent Effect": -8.527},
      {"smiles": "O=C(O)C[C@@H]1CCN(C(=O)C2CCCC2)C[C@@H]1CCN1CCCCC1", "Percent Effect": 3.998},
      {"smiles": "O=C(O)C(F)(F)F.O=C(O)C(F)(F)F.O=c1ccc2c(n1Cc1cccnc1)CCN(Cc1ccoc1)CC2", "Percent Effect": 110},
      {"smiles": "CC1c2ncc(COCC3CCOCC3)n2CCN1S(C)(=O)=O", "note": "(stereo not given)", "Percent Effect": -5.189},
      {"smiles": "O=C(NCCNS(=O)(=O)c1ccc2c(c1)CCC2)c1ccccc1", "Percent Effect": 4.416},
      {"smiles": "Cc1ccc(C(=O)N2Cc3ccccc3C2)cc1N1CCNC1=O", "Percent Effect": -8.111},
      {"smiles": "CCc1nncn1CCNC(=O)Nc1ccc2c(c1)CCCO2", "Percent Effect": -5.053},
      {"smiles": "Cc1nc2ccccc2nc1CN1CCn2nc(CCC(=O)O)cc2C1", "Percent Effect": 11.39},
      {"smiles": "O=C(O)[C@@H]1CCN(C(=O)Cc2ccccn2)[C@@H]1c1ccc(F)cc1", "Percent Effect": 124},
      {"smiles": "CC(=O)c1ccc(N2CCN(C(=O)c3cnn4c3OCCC4)CC2)cc1", "Percent Effect": 108.1},
      {"smiles": "CN(C)CCN(C)C(=O)c1cnc2c(c1)nc(-c1ccccc1Cl)n2C", "Percent Effect": -6.044},
      {"smiles": "CCN(CC)C(=O)c1nc2c(s1)CCN(C(=O)CCC(=O)OC)CC2", "Percent Effect": -10.26},
      {"smiles": "CN(CC1(C)COC1)C(=O)c1cc(-c2cnn(C)c2)nc2ccccc12", "Percent Effect": 150.1},
      {"smiles": "CCOc1cc(C(=O)NS(C)(=O)=O)cc(-c2ccccc2)c1OC", "Percent Effect": 4.998},
      {"smiles": "Cc1ccc(-c2ncc(CNc3cnccc3CO)s2)o1", "Percent Effect": 8.317},
      {"smiles": "O=C(c1ccnc(-n2ccnc2)c1)N1CCCC(n2cccn2)C1", "note": "(stereo not given)", "Percent Effect": 103.2},
      {"smiles": "O=C(CCN1C[C@@H]2CC[C@H]1C2)N1CCN(c2cccc(Cl)c2)C(=O)C1", "Percent Effect": 108.3},
      {"smiles": "CCOC1CC2(CCN(C(C)=O)CC2)c2cc(F)ccc21", "note": "(stereo not given)", "Percent Effect": -13.1},
      {"smiles": "CN(C)C(=O)[C@H]1C[C@@H]2CN(S(=O)(=O)c3ccccc3)C[C@H]1O2", "Percent Effect": 1.569},
      {"smiles": "CC[C@@H](NC(C)=O)C(=O)NCc1cccnc1Oc1ccccc1OC", "Percent Effect": 5.567},
      {"smiles": "Cc1cc(CNc2ccc(CC(=O)N(C)c3ccccc3)cc2)no1", "Percent Effect": -7.262},
      {"smiles": "Nc1cc(CCC2CN(Cc3ccc(C(=O)O)cc3)CCO2)ccn1", "note": "(stereo not given)", "Percent Effect": 7.558},
      {"smiles": "CN(C)c1ncccc1CNC(=O)N1CCN(C)c2ccccc2C1", "Percent Effect": -11.25},
      {"smiles": "N#Cc1cn(CCCN2CCc3ccccc3C2)c(=O)[nH]c1=O", "Percent Effect": -8.057},
      {"smiles": "Cc1cc(CN2CCC(c3cc(Cc4ccccc4)n[nH]3)CC2)[nH]n1", "Percent Effect": 25.91},
      {"smiles": "CC(=O)NC1CCN(c2nc(N(C)C)nc3c2CCN(C(C)=O)C3)CC1", "Percent Effect": 3.638},
      {"smiles": "Cc1ccc(-n2nnnc2C2(NCc3ccco3)CCCC2)cc1", "Percent Effect": 2.087},
      {"smiles": "Cc1nc(CNC(=O)NC2CCN(c3ncccc3Cl)C2)no1", "note": "(stereo not given)", "Percent Effect": -5.791},
      {"smiles": "CCCC(C)C(=O)Nc1ccc(OC)nc1N1CCN(C(C)=O)CC1", "note": "(stereo not given)", "Percent Effect": -14.17},
      {"smiles": "CN(C(=O)c1cc(F)ccc1F)[C@@H]1CC[C@@H](O)[C@@H]1O", "Percent Effect": 103},
      {"smiles": "CCOc1ccc(N(C)Cc2nnc(C3CC3)o2)cc1", "Percent Effect": -1.111},
      {"smiles": "O=C(c1cc(-c2cn[nH]c2)nc2ccc(F)cc12)N1CCSCC1", "Percent Effect": 9.042},
      {"smiles": "COc1ccc(CNC2CCc3ncnn3C2)cc1OCCCC#N", "note": "(stereo not given)", "Percent Effect": 100.9},
      {"smiles": "COCC1CC2(CCN(CC3CC3)CC2)CN1c1ncccn1.O=C(O)C(F)(F)F.O=C(O)C(F)(F)F", "note": "(stereo not given)", "Percent Effect": 9.926},
      {"smiles": "Cc1c(S(=O)(=O)N2CCCCC2c2nnc(-c3cccs3)o2)cnn1C", "note": "(stereo not given)", "Percent Effect": 114.5},
      {"smiles": "CN(C)C(=O)COCC1CN(S(C)(=O)=O)Cc2ncn(C)c21.O=C(O)C(F)(F)F", "note": "(stereo not given)", "Percent Effect": 94.11},
      {"smiles": "CCS(=O)(=O)c1ncc(CN(C)Cc2cccc(OC)c2)n1CCOC", "Percent Effect": -4.749},
      {"smiles": "CNC(=O)CN1CCN(C(=O)Nc2ccc(C)s2)CC1", "Percent Effect": -4.084},
      {"smiles": "O=C(CCNC1(c2nccs2)CCCC1)N1CCOCC1", "Percent Effect": -14.98},
      {"smiles": "CN1CCN(C2CCN(Cc3noc(C(C)(C)C)n3)CC2)C1=O", "Percent Effect": 10.06},
      {"smiles": "COC(=O)c1cccc(S(=O)(=O)Nc2ccc(Cl)c(C(N)=O)c2)c1", "Percent Effect": -9.655},
      {"smiles": "Cc1cnc(CN(C)C2CCN(CCn3cc(C#N)cn3)C2)o1", "note": "(stereo not given)", "Percent Effect": 2.575},
      {"smiles": "Cc1cc(N2CCN(Cc3nccn3C)CC2)cc(C)n1", "Percent Effect": -5.748},
      {"smiles": "COCCS(=O)(=O)NCc1ccc(N(C)C)c(C)c1", "Percent Effect": 78.12},
      {"smiles": "CC(C)N1CCC(C(=O)N2CCN(c3cccc(C(=O)O)c3)CC2)CC1", "Percent Effect": 106.6}
    ]}
  ]
}
